What was measured:
Type in all cases: functional
[1] = test system: Plasmodium falciparum; test: GSK_TCMDC: Inhibition of Plasmodium falciparum 3D7 in whole red blood cells, using parasite LDH activity as an index of growth. Test compounds present at 2uM
[2] = test system: Plasmodium falciparum; test: GSK_TCMDC: Inhibition of Plasmodium falciparum Dd2 in whole red blood cells, using parasite LDH activity as an index of growth. Test compounds present at 2uM
[3] = test system: HepG2; test: GSK_TCMDC: Percent inhibition of human HepG2 cell line. Test compounds present at 10uM.

Structure (SMILES)	Inhibition [1] [%]	Inhibition [2] [%]	Inhibition [3] [%]
COc1ccc(S(=O)(=O)N(CCCN2CCN(C)CC2)Cc2csc(-c3ccc(CNCc4ccccc4)cc3)n2)cc1.O=C(O)C(F)(F)F	88	86	10
Br.CC(CCON1C(N)=NC(N)=NC1(C)C)c1ccc(Cl)cc1 (configuration not stated)	93	97	64
CCCCCCN1CCCN(Cc2ccc(C(=O)Nc3ccc(C)c(F)c3)cc2)CC1.O=C(O)C(F)(F)F	92	58	47
CCCN(CC)CCOC(=O)c1ccccc1	99	1	2
CC(C)COc1ccc(Cl)cc1Cc1nc(-c2nc3ccc(CN4CCN(C)CC4)cc3[nH]2)co1.Cl	100	57	5
O=C(Cc1ccc(F)cc1)NC1CCN(c2ccnc3cc(Cl)ccc23)C1.O=C(O)C(F)(F)F (configuration not stated)	99	85	0
CCN(CC)CCOc1c(Cl)cc(Cl)cc1CNCCCNc1cc(=O)c2ccccc2[nH]1	97	6	11
Cl.c1ccc(Oc2cccc(Nc3ccnc4ccccc34)c2)cc1	95	14	48
Fc1ccccc1-c1cc(Nc2ccncc2)nc(-c2cccnc2)n1	100	89	91
O=C(NCCNc1ccnc(NCc2ccc(F)cc2)n1)c1cc2ccccc2s1	99	17	6
O=C(N[C@@H](CC1CCCCC1)C(=O)NC1CCCCCC1)c1ccc(O)c(-c2ccc(Cl)c(Cl)c2)c1	99	100	0
COc1ccc(-c2onc(C(F)(F)F)c2-c2ccc(Br)cc2)c(O)c1	99	77	7
CC(C)CCN1CCC(Oc2ccc(NC(=O)c3ccccc3)cc2Cl)CC1.O=C(O)C(F)(F)F	87	88	17
Cl.ON=C1CCc2cc(-c3nc(-c4ccc(OCCN5CCCCC5)cc4)[nH]c3-c3ccncc3)ccc21	99	54	73
Cc1nc2c(-n3cc(Cn4ccnc4)c4ccccc43)ncnc2n1-c1ccc(Cl)cc1Cl	89	29	16
Nc1nccc2ccc(Oc3ccncc3)cc12	91	81	0
CCCCCCCCNc1c2ccc(Cl)cc2nc2ccc(OC)cc12.Cl	89	96	11
COc1ccc(C2CCN(CCCNC(=O)c3ccc(NC(=O)c4ccc(Cl)cc4)cc3)CC2)c(OC)c1	99	58	26
CC(C)(C)OC(=O)NCc1ccc(Nc2nnc(-c3cccc(C(=O)NCc4cc(C(F)(F)F)cc(C(F)(F)F)c4)c3)o2)cc1	90	13	4
Nc1c(Cl)cc(C(O)CNCCCCCOCCCc2ccc(O)c3ncccc23)cc1Cl.O=C(O)/C=C/C(=O)O (configuration not stated)	90	12	65
CCOC(=O)CCCOc1c(OC)cc(Cc2cnc(N)nc2N)cc1OC	96	7	10
COc1ccc2nc(-c3cccc(C)n3)nc(Nc3ccncc3)c2c1	100	42	0
O=C(c1ccco1)N1CCN(c2ccc([N+](=O)[O-])c(NC3CC3)c2)CC1	100	99	0
CC(c1cccc(S(=O)(=O)NCc2cccc(C(F)(F)F)c2)c1)N1CCC(N2CCCCC2)CC1 (configuration not stated)	99	35	37
CC(NC(=O)c1ccc(O)c(-c2ccc(Cl)c(Cl)c2)c1)C(=O)NC1CCCCC1 (configuration not stated)	96	82	0
CCc1cn(C)c2c(N3CCCC3=O)cc(C(=O)N[C@@H](Cc3ccccc3)[C@H](O)CNCc3cccc(OC)c3)cc12	96	97	7
COc1ccc2nccc([C@@H](O)CN3CCC(NC(=O)COc4nc(SCc5ccc(F)cc5)nc5c4CCC5)CC3)c2c1	96	78	29
Br.c1cc(C2=NC3CCCCC3N2)ccc1OCCCOc1ccc(C2=NC3CCCCC3N2)cc1 (configuration not stated)	99	64	0
CC(=O)Nc1cccc(Nc2nccc(-c3c(-c4cccc(NC(=O)c5c(F)cccc5F)c4)nn4ncccc34)n2)c1	96	51	83
